VDR inhibitor = inhibitors of human vitamin D receptor; VDR-SRC2-3 peptide fluorescence polarization, 2 h; Potency, µM, without a hit: max response, negative = inhibition, usual class: inhibitors; 400,000 compounds, 0.93% hits
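After 23 nl compound addition and a short centrifugation, plates sat for 2 hours at ambient temperature; polarization of fluorescence then indicated loss of VDR binding to peptide SRC2-3.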
Tau fibril ThT = inhibitors of human tau fibril formation, thioflavin T binding; P10636; recombinant tau K18 P301L, heparin-induced fibrillization, ThT fluorescence; Potency, µM (doses to about 57.4 µM), inactives show top-dose activity, negative = inhibition, actives largely listed as inhibitors; 270,000 compounds, 2.1% hits; further: nearly all actives have a fitted effect of over 55% in size
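Aggregation was driven by heparin (20 uM final) acting on recombinant tau […] bearing P301L in 100 mM sodium acetate pH 7; fibrils were detected with Thioflavin T.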
Tau FP inhib = tau fibrillization inhibition (FP). Potency, µM (highest dose often 57.7 µM), without a hit: at the top dose activity, negative = inhibition, hits mostly inhibitors. P10636. 280,000 compounds, 0.39% hits. K18 P301L tau heparin fibrillization, Alexa594 FP, 6 h; further: nearly all actives have a fitted effect of over 55% in size
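FP of Alexa 594-tau after heparin (20 uM) induction. Substrate: human K18 P301L, 15 uM unlabeled, 0.24 uM labeled. Buffer 100 mM sodium acetate pH 7. 6 hr, 37 C.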
Tau fluor cs = counter-screen for tau fibril formation inhibitors; tau K18 P301L (four-repeat tau fragment) Alexa594 fluorescence, heparin fibrillization; Potency, µM (titrated, usually from 57.7 µM), inactives show at the highest dose activity change, negative = decrease; 280,000 compounds, 0.93% hits; further: nearly all actives have a fitted effect of over 55% in size
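Human K18 P301L tau (15 uM unlabeled plus 0.24 uM Alexa 594-labeled, final) in 100 mM sodium acetate pH 7 was mixed with compound and 20 uM heparin and incubated 6 hr at 37 C.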
PLK1 PBD block = blocks phosphopeptide binding to human PLK1 polo-box domain | AID 720504 | P53350 | Plk1 PBD binding of FITC phosphopeptide, fluorescence polarization | 360,000 compounds, 2.8% hits | Potency, µM, for the others: max response, negative = inhibition, usual class: inhibitors; further: series mostly up to about 57 µM; nearly all actives have a fitted effect of over 65% in size
Target sequence (P53350 whole entry, looked up, the tested form may be a part): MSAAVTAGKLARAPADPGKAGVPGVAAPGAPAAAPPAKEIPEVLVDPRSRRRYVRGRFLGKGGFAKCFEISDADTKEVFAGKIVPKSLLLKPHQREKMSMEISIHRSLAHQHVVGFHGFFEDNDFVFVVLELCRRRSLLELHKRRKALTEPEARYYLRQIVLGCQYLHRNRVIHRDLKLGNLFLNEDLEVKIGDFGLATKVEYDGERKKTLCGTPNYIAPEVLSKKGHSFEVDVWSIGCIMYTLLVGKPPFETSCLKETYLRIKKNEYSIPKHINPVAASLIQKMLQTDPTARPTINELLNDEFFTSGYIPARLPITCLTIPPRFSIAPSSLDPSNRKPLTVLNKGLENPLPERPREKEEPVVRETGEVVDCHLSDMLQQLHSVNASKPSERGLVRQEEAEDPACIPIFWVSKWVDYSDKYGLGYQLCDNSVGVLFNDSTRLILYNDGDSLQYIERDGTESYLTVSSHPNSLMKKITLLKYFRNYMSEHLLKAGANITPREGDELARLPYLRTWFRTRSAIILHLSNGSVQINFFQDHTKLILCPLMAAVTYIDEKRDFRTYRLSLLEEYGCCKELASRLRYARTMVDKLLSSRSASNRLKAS
Sfp inh = inhibitors of Bacillus subtilis Sfp phosphopantetheinyl transferase | Biochemical Sfp PPTase activity, qHTS | Potency, µM, inactives show largest response in the series, negative = inhibition, usual class: inhibitors | 310,000 compounds, 3.5% hits | AID 1490;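 further: the enzyme is Sfp with the accession as filed and its product quenches rhodamine fluorescence; 0% = enzyme reaction without inhibitor and -100% = no enzyme wells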
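Step 1, compound plus 15 nM Sfp-PPTase, 15 min, room temperature. Step 2, add rhodamine-CoA (5 uM) and BHQ-2-YbbR (12.5 uM). Step 3, read 525/598 nm fluorescence at 0 and 30 min.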
* marks the source's active call; other numbers are inactive results; ? = inconclusive; . = not tested or not shown; [ ] = dose if it differs, or a comment. Only some compounds are listed: those with a hit (about 6% of all), similar ones and a draw of the others. The call rests on the fitted dose curve; in most records, active means well fitted curve in the direction sought with a large enough effect; inconclusive means small, poorly fitted or top-dose-only effect, or another doubt; inactive means no such curve, though single readings can be large; an effect the other way counts as inactive or inconclusive. Unless noted, on the % scale 0 is the no-effect control and ±100 the full control effect; potency means the concentration at half of the fitted maximal effect.

SMILES	VDR inhibitor	Tau fibril ThT	Tau FP inhib	Tau fluor cs	PLK1 PBD block	Sfp inh
COc1ccc(/C=N/NC(=O)c2nc(-c3ccccc3)cc(-c3ccccc3)n2)cc1OC	6.0%	?	-5.3%	-24.6%	-5.8%	-8.2%
CC(C)c1ccc(N2C(=O)CSC23C(=O)N(Cc2ccccc2F)c2ccccc23)cc1 (stereo not drawn)	2.8%	8.5%	-3.1%	20.1%	.	.
CCOC(=O)CSc1nc(-c2ccccc2)ns1	?	-3.2%	3.4%	1.6%	3.36µM*	15.8µM*
Cn1c(=O)c2c(nc(SC3C(=O)CC(C)(C)CC3=O)n2C)n(C)c1=O	8.9%	-2.9%	-6.0%	-3.7%	-1.3%	56.2µM*
CCOC(=O)CC(C(=O)OCC)C1CCCCC1=O (stereo not drawn)	.	-9.0%	0.7%	-8.4%	.	22.9%
COc1ccc(C(=O)Nc2nnc(S(=O)(=O)N3CCC(C)CC3)s2)cc1OC	0.9%	12.6µM*	0.8%	?	-18.3%	6.9%
CC(C)Oc1ccc(CN2CCC2(C)C(=O)Nc2cccc3cccnc23)cc1 (stereo not drawn)	.	.	.	.	-1.4%	.
O=C(NCCc1ccc(Cl)cc1)c1cnc2sc(N3CCOCC3)nn2c1=O	7.3%	6.9%	4.9%	4.7%	.	.
COc1ccc(C(=O)n2nc(-c3ccccc3)nc2N)cc1OC	2.9%	-3.7%	0.2%	-6.1%	-8.6%	79.4µM*
COc1ccc(C(=O)Cn2c(Br)nc3c2c(=O)n(C)c(=O)n3C)cc1	5.8%	-13.6%	0.5%	-4.1%	-7.9%	50.1µM*
N#C/C(=N\Nc1cccc(C(F)(F)F)c1)C(=O)c1csc(-c2cccnc2)n1	-15.6%	4.47µM*	9.8%	-15.2%	?	-0.1%
CCOC(=O)OCC1OC(C#Cc2ccc(C(C)(C)C)cc2)C=CC1OC(=O)OCC (stereo not drawn)	.	-7.5%[11.5 µM]	5.0%[11.6 µM]	-9.1%[11.6 µM]	.	9.9%
COc1ccc(-c2cn3c(C)c(C(=O)Nc4ccncc4)sc3n2)cc1	-14.2%	?	-1.4%	-23.6%	1.8%	44.7µM*
CCCCN(C=O)c1c(CC)nc2ccc(C(=O)NCCCN3CCCC3=O)cn12	.	.	.	.	-2.0%	.
C/C(=N\NC(N)=S)c1ccc(-n2ccnc2)cc1	3.5%	?	-2.5%	-0.1%	-10.2%	79.4µM*
Cc1ccn2c(c1)nc(=S)n2C(=O)c1ccccc1	-4.9%	?	?	-20.8%	21.2µM*	-17.1%
Cc1cc(-c2nnc(CCC(=O)NCc3ccc(OC(F)(F)F)cc3)o2)no1	-8.9%	.	.	.	0.9%	7.1%
O=C(Nc1ccc2oc(-c3cccnc3)nc2c1)c1ccc(-c2ccccc2OC(F)(F)F)o1	-18.5%	?	?	-22.9%	.	.
Cc1ccc(C(=O)/C=C/c2ccc(-c3ccccc3[N+](=O)[O-])o2)cc1	-4.9%	8.91µM*	-3.7%	?	-13.6%	-13.7%
Cn1c(N)c(C(=O)COC(=O)CNC(=O)c2ccccc2F)c(=O)n(C)c1=O	4.3%	.	.	.	-1.3%	.
CCOc1ccc(NC(=O)Nc2cc(-c3ccccc3)sc2C(=O)OC)cc1	-22.1%	?	9.6%	?	-10.8%	19.0%
COc1cccc(C2=C(C(C)=O)Sc3nncn3N2C(C)=O)c1	-0.4%	?	?	-15.2%	.	.
CCCNC(=O)C1CCC(Cn2c(=O)c3sccc3n(CC(=O)N3CCCC(C)C3)c2=O)CC1 (stereo not drawn)	6.2%	8.3%	7.8%	9.4%	.	.
Nc1cc(S(=O)(=O)Nc2cc(Cl)ccc2Cl)ccc1N1CCOCC1	35.5µM*	?	?	-21.6%	1.89µM*	11.2µM*
CCOc1cc(C2CC(=O)N3CN(C4CCCCC4)CSC3=C2C#N)ccc1O (stereo not drawn)	?	14.1µM*	?	-25.5%	10.6µM*	3.55µM*
Cc1cc(C)c2cc(CN(Cc3ccco3)C(=S)NCC3CCCO3)c(=O)[nH]c2c1 (stereo not drawn)	-11.7%	?	-9.4%	-14.4%	-26.9%	20µM*
CC(C)S(=O)(=O)c1csc(NC(=O)Nc2ccc(Cl)cc2)c1	-4.1%	-3.8%	?	15.8µM*[quencher]	5.1%	-21.2%
Cn1c(=S)n(C)c2ccccc21	6.0%	11.5%	3.9%	7.7%	-0.6%	13.0%
Cc1ccc(/C=N/N2CCN(C3c4ccccc4-c4ccccc43)CC2)o1	-16.4%	-25.1%	-2.3%	-27.7%	-13.0%	17.8µM*
